Active and inactive are the calls of the source. The call rests on the fitted dose curve; in most records, active means well fitted curve in the direction sought with a large enough effect in the repeat runs; inconclusive means weak or mixed curves; inactive means flat fitted curve, though single readings scatter.
Assay: qHTS assay to test for compound auto fluorescence at 535 nm (green) in HepG2 cells (AID 720675)
Conditions: green autofluorescence 485/535 nm, 1 h; series mostly up to 91.3 µM
Description: National Center for Advancing Translational Sciences [NCATS]
NIH Chemical Genomics Center [NCGC]
U.S. Environmental Protection Agency [EPA]
National Institutes of Environmental Health Sciences [NIEHS]
National Toxicology Program [NTP]
U.S. Food and Drug Administration [FDA]
Compound auto fluorescence often interferes with screening of the compound library against various biological targets and signaling pathways. Some of these compounds may have fluorophoric properties. Such properties may interfere with the assay outputs resulting in false positives and/or negatives. To decrease such complications and ensure the compound activities are relevant in terms of biological response, the Tox21 10K compound library was screened for auto fluorescence.
From the fluorophores used as reporter signals in our screening assays, the auto fluorescence equivalencies of compounds against three fluorophores have been evaluated: Triamterene, Fluorescein and Rose Bengal sodium for blue, green and red fluorescence, respectively. The fluorescence intensities were measured using Excitation/Emission wavelengths at 405/460nm, 485/535nm and 540/590nm for blue, green and red labels, respectively. This assay includes the green fluorescence data.
Tox21 Assay Protocol Summary:
2,000 HepG2 cells in 5 uL of culture medium (MEM containing 10% FBS) per well were dispensed into black wall/clear bottom 1536-well plates using a Multidrop Combi Dispenser (ThermoFisher Scientific, Waltham, MA). The assay plates were incubated overnight at 37 C to allow cell attachment to the well bottom, followed by the transfer of 23 nL compound or DMSO vehicle by a pintool work station (Kalypsys , San Diego, CA). After the assay plates were incubated for 1 hr at 37 C and 5% CO2, fluorescence intensities in the assay plates were measured by an Envision (PerkinElmer, Shelton, CT) plate reader using three labels for measuring blue, green and red fluorescence at […] 460, 535 and 590 nm respectively.

SMILES	outcome
c1ccc2c(c1)Cc1ccccc1-2	inactive
C=C(C)CNCC	inactive
CC1(C)NC(=O)NC1=O	inactive
COC(=O)CCCC(=O)OC	inactive
CCO[Si](CCCN)(OCC)OCC	inactive
CC(C)OC(=O)COc1ccc(Cl)cc1Cl	inactive
CC(C)(C)c1cc(Cc2cc(C(C)(C)C)c(O)c(C(C)(C)C)c2)cc(C(C)(C)C)c1O	inactive
C=CCc1ccc(OC)c(OC)c1	inactive
CNC(=S)N(C)C	inactive
OC1C(O)C(O)C(O)C(O)C1O (stereo not given)	inactive
CCO[Si](CCC#N)(OCC)OCC	inactive
Nc1nc(N)nc(-c2ccccc2)n1	inactive
NC(=S)NNC(N)=S	inactive
O=C(O)Cn1c(=O)n(Cc2ccc(Br)cc2F)c(=O)c2ccc(Cl)cc21	inactive
CN(C)c1ccc(O)c2c1C[C@H]1C[C@H]3[C@H](N(C)C)C(=O)C(C(N)=O)=C(O)[C@@]3(O)C(=O)C1=C2O	inactive
C=C(C)[C@H]1CC=C(C)C(=O)C1	inactive
CCCCC(C=O)CC (stereo not given)	inactive
C[C@]12CC[C@@H]3c4ccc(O)cc4CC[C@H]3[C@@H]1C[C@@H](O)[C@@H]2O	inactive
Brc1ccc(Br)c(Br)c1	inactive
C=Cc1ccc(C)cc1	inactive

SMILES	outcome
C=CC[N+](C)(C)CC=C	inactive
CC(C)(Oc1ccc(CCNC(=O)c2ccc(Cl)cc2)cc1)C(=O)O	inactive
C=CCCCCCCCCC(=O)O	inactive
CC(C)CC(C)O (stereo not given)	inactive
CCCCCCCCCCCCCCCCO	inactive
COCCCN	inactive
NCCN1CCNCC1	inactive
Cc1ccc([N+](=O)[O-])cc1S(=O)(=O)O	inactive
N#Cc1ccccc1	inactive
CC(C)OP(=O)(CP(=O)(OC(C)C)OC(C)C)OC(C)C	inactive
CCNc1cccc(C)c1	inactive
Clc1ccccn1	inactive
O=C(O)c1ccc(S(=O)(=O)N(Cl)Cl)cc1	inactive
O=C(O)c1ccccc1C(=O)O	inactive
CC(=O)OC1CC(C)OC(C)O1 (stereo not given)	inactive
COc1ccc(OC)cc1	inactive
Nc1ccc(Cl)c(N)c1	inactive
NCCCCCCN	inactive
COC(=O)c1cccnc1	inactive
CN(C)CCOC(=O)COc1ccc(Cl)cc1	inactive

— PubChem BioAssay (Tox21)
